# Test results from ChEMBL document CHEMBL1961873, “Compounds: GSK PKIS; Assays: Nanosyn kinase panel” (2012).
# Experiments:
# [1] = target: Ribosomal protein S6 kinase alpha-6 (Homo sapiens) (UniProt Q9UK32); settings: at 1 µM;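 also: each value is a mean inhibition of RSK4 from a GSK PKIS panel screen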
# [2] = target: T1, Serine/threonine-protein kinase Sgk1 (Homo sapiens) (UniProt O00141); settings: at 0.1 µM
# T1 sequence (whole entry): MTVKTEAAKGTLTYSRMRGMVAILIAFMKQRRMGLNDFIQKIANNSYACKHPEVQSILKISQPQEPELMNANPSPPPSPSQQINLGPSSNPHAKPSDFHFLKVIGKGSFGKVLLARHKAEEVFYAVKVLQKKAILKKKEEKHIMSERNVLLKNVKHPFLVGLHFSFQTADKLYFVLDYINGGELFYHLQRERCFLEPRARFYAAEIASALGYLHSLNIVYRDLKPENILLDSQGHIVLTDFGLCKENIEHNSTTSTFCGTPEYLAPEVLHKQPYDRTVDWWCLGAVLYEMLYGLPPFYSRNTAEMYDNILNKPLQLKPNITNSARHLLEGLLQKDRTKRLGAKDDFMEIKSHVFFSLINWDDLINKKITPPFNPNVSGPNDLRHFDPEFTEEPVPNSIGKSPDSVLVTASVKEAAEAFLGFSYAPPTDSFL
# [3] = target: T1, Serine/threonine-protein kinase Sgk1 (Homo sapiens); settings: at 1 µM
# [4] = target: T2, Serine/threonine-protein kinase Sgk2 (Homo sapiens) (UniProt Q9HBY8); settings: at 0.1 µM
# T2 sequence (whole entry): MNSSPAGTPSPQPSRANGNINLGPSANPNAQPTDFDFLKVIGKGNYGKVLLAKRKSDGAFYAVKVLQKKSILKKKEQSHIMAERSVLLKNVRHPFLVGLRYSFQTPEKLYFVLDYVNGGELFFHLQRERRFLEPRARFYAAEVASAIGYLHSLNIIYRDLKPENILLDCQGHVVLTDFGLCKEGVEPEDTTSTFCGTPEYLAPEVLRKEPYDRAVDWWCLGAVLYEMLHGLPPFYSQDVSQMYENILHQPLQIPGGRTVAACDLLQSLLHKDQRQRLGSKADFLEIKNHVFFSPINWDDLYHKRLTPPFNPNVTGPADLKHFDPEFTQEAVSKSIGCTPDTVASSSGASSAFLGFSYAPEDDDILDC
# [5] = target: T2, Serine/threonine-protein kinase Sgk2 (Homo sapiens); settings: at 1 µM
# [6] = target: T3, Serine/threonine-protein kinase Sgk3 (Homo sapiens) (UniProt Q96BR1); settings: at 0.1 µM
# T3 sequence (whole entry): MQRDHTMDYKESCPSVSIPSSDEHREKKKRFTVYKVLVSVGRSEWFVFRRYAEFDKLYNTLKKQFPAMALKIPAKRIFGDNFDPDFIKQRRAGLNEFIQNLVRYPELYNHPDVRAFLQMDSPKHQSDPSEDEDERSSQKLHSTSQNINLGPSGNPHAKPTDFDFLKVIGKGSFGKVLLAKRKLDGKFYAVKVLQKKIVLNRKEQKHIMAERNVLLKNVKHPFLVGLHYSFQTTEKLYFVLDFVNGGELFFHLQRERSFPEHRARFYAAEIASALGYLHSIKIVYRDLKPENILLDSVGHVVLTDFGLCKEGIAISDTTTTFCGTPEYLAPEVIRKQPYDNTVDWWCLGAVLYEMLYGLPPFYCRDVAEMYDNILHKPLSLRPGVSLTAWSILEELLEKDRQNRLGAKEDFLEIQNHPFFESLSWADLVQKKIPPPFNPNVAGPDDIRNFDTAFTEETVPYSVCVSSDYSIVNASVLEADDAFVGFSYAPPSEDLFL
# [7] = target: T3, Serine/threonine-protein kinase Sgk3 (Homo sapiens); settings: at 1 µM
# [8] = target: 5'-AMP-activated protein kinase catalytic subunit alpha-1 (Homo sapiens) (UniProt Q13131); settings: at 0.1 µM
# 5'-AMP-activated protein kinase catalytic subunit alpha-1 (Homo sapiens), sequence (Q13131 whole entry, looked up): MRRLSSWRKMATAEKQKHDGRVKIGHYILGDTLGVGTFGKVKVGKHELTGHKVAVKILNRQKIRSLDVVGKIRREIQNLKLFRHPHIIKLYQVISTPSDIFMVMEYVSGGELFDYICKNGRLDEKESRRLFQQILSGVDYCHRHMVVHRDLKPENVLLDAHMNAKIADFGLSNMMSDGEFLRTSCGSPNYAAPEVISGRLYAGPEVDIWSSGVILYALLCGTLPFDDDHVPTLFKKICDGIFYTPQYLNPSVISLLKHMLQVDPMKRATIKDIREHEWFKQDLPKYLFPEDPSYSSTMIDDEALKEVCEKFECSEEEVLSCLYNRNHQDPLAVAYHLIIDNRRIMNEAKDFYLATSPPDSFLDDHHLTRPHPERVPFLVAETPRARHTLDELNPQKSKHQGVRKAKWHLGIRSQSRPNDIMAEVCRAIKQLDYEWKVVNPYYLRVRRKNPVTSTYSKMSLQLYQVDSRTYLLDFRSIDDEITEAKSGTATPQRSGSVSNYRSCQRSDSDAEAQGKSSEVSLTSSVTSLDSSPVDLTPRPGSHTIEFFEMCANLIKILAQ
# [9] = target: 5'-AMP-activated protein kinase catalytic subunit alpha-1 (Homo sapiens) (UniProt Q13131); settings: at 1 µM
# [10] = target: 5'-AMP-activated protein kinase catalytic subunit alpha-2 (Homo sapiens) (UniProt P54646); settings: at 0.1 µM
# 5'-AMP-activated protein kinase catalytic subunit alpha-2 (Homo sapiens), sequence (P54646 whole entry, looked up): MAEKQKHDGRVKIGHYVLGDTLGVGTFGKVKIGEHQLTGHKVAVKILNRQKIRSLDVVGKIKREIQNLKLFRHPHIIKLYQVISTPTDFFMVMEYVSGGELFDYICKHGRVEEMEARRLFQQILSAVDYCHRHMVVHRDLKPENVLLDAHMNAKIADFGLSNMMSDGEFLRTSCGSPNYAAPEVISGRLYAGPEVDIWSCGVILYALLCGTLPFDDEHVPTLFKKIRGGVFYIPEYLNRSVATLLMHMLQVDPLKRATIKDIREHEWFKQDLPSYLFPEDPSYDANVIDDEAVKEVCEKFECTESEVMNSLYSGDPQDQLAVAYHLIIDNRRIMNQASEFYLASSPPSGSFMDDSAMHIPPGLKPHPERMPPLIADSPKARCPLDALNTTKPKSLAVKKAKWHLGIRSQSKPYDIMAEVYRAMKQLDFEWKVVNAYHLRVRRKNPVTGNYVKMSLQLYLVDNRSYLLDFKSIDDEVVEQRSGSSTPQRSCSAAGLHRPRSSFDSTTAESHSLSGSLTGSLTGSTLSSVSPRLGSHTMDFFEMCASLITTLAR
# [11] = target: 5'-AMP-activated protein kinase catalytic subunit alpha-2 (Homo sapiens) (UniProt P54646); settings: at 1 µM
# [12] = target: T4, NUAK family SNF1-like kinase 1 (Homo sapiens) (UniProt O60285); settings: at 0.1 µM
# T4 sequence (whole entry): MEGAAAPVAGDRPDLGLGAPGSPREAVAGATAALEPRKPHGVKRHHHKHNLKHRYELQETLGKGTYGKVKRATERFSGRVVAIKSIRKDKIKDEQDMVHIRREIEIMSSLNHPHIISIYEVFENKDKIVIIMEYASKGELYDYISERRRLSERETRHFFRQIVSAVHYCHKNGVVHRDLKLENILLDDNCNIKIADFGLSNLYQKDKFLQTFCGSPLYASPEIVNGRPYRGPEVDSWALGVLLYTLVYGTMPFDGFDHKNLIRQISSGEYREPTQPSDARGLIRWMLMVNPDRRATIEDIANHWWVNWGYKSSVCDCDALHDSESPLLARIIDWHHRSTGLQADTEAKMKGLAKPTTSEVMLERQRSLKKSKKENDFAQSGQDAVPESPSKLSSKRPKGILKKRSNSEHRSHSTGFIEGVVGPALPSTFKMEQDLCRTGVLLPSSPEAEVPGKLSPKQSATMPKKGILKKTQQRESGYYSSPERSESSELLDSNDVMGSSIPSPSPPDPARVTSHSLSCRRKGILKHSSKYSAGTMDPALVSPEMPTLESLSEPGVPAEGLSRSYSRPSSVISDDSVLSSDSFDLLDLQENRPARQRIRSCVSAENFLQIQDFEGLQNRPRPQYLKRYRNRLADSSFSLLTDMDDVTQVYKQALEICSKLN
# [13] = target: T4, NUAK family SNF1-like kinase 1 (Homo sapiens); settings: at 1 µM
# [14] = target: T5, Serine/threonine-protein kinase BRSK1 (Homo sapiens) (UniProt Q8TDC3); settings: at 0.1 µM
# T5 sequence (whole entry): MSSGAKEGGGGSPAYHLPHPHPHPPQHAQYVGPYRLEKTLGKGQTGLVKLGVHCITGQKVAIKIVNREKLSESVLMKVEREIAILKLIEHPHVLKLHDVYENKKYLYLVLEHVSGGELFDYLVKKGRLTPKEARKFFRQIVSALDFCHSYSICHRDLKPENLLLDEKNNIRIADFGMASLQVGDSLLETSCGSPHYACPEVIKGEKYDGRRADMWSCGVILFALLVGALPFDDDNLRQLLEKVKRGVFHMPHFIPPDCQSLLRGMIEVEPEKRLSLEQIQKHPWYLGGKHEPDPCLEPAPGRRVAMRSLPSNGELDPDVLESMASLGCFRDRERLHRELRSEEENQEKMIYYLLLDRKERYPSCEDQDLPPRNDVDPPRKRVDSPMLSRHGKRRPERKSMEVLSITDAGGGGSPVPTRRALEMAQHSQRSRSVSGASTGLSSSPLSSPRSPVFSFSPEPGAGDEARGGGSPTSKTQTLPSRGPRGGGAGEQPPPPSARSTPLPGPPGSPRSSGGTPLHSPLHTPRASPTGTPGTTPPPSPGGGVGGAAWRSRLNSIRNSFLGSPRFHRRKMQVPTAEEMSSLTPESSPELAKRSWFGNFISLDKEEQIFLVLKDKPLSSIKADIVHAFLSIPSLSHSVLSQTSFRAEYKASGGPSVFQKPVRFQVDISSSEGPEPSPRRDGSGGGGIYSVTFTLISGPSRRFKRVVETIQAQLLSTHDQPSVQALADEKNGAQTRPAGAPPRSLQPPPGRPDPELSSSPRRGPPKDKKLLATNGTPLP
# [15] = target: T5, Serine/threonine-protein kinase BRSK1 (Homo sapiens); settings: at 1 µM
# [16] = target: T6, Serine/threonine-protein kinase BRSK2 (Homo sapiens) (UniProt Q8IWQ3); settings: at 0.1 µM
# T6 sequence (whole entry): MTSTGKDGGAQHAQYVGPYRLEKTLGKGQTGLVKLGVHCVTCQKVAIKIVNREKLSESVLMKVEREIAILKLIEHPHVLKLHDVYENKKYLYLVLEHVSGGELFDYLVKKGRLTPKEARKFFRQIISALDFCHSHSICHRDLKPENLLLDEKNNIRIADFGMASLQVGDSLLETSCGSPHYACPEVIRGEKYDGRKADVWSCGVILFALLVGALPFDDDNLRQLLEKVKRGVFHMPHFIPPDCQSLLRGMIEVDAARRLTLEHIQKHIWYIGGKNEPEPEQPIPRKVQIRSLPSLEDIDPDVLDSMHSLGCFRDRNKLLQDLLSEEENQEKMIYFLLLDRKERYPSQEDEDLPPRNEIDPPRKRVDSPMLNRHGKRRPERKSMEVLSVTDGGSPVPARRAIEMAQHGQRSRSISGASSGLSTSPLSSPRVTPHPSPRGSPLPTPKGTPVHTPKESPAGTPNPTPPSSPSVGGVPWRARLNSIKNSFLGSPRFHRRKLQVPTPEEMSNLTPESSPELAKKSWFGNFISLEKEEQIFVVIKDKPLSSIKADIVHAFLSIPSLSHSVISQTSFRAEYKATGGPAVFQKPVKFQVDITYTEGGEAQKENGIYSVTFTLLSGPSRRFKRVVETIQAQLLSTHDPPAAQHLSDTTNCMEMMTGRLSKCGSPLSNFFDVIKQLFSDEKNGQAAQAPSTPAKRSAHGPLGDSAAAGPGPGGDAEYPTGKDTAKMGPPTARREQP
# [17] = target: T6, Serine/threonine-protein kinase BRSK2 (Homo sapiens); settings: at 1 µM
# [18] = target: Calcium/calmodulin-dependent protein kinase type 1D (Homo sapiens) (UniProt Q8IU85); settings: at 0.1 µM
# Calcium/calmodulin-dependent protein kinase type 1D (Homo sapiens), sequence (Q8IU85 whole entry, looked up): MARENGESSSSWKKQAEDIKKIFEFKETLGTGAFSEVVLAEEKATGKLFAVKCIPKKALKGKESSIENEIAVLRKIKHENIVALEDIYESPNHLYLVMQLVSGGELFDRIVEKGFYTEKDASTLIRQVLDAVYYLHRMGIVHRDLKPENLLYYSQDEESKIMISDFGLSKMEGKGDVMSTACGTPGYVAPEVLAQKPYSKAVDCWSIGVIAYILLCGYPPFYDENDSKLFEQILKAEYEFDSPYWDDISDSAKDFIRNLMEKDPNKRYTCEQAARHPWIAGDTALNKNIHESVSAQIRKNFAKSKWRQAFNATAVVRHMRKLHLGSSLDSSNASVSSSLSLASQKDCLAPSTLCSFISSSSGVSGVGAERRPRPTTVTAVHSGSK
# [19] = target: Calcium/calmodulin-dependent protein kinase type 1D (Homo sapiens) (UniProt Q8IU85); settings: at 1 µM
# [20] = target: Calcium/calmodulin-dependent protein kinase type II subunit alpha (Homo sapiens) (UniProt Q9UQM7); settings: at 0.1 µM;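 also: reported values are averages (mean inhibition of CAMK2A)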
# Calcium/calmodulin-dependent protein kinase type II subunit alpha (Homo sapiens), sequence (Q9UQM7 whole entry): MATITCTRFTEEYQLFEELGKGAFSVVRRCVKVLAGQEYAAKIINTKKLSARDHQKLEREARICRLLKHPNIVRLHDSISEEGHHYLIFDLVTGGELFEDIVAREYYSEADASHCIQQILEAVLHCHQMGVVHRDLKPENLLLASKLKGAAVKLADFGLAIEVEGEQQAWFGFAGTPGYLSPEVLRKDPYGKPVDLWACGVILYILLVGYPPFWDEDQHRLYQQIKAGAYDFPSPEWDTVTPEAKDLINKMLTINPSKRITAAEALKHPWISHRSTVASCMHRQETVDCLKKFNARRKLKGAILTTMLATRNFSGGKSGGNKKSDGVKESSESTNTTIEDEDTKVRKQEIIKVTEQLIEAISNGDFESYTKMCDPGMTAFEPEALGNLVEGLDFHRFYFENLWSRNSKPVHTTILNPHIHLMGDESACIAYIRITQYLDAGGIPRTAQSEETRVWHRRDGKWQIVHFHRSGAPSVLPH
# Ribosomal protein S6 kinase alpha-6 (Homo sapiens), sequence (Q9UK32 whole entry): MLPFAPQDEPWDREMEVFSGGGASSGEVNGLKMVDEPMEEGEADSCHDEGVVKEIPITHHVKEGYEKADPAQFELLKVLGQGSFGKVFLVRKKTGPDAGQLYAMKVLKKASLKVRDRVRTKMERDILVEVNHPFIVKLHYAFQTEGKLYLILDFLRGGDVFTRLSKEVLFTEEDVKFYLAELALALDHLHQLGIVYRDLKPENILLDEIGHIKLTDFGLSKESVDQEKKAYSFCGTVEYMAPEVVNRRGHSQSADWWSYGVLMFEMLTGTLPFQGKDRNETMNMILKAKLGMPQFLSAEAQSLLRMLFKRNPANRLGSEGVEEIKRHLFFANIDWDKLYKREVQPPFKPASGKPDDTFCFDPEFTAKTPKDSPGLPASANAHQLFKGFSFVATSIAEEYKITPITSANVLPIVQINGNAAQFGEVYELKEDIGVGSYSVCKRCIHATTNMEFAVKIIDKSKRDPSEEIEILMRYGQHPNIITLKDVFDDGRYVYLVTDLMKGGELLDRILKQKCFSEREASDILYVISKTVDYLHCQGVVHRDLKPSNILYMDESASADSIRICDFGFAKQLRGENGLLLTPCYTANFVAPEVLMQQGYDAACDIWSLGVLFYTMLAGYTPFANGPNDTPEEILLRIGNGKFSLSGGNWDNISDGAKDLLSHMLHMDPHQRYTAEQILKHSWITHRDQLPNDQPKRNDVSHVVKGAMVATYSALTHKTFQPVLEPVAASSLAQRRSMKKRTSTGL
SMILES,inhibition [1],inhibition [2],inhibition [3],inhibition [4],inhibition [5],inhibition [6],inhibition [7],inhibition [8],inhibition [9],inhibition [10],inhibition [11],inhibition [12],inhibition [13],inhibition [14],inhibition [15],inhibition [16],inhibition [17],inhibition [18],inhibition [19],inhibition [20]
O=C1NC(=O)C(c2ccc(Cl)cc2)=C1Nc1ccc(Cl)c(C(=O)O)c1,-1.03%,1.08%,-1.96%,-3.55%,-0.77%,-1.08%,-4.32%,-0.6%,-0.54%,0.26%,-0.57%,1.82%,3.54%,-0.49%,0.55%,0.35%,-1.78%,-0.66%,4.19%,-2.83%
O=C1Nc2ccc(C(=O)c3ccco3)cc2C1=Cc1cc(Cl)c(O)c(Cl)c1,12%,1.08%,5.11%,1.59%,3.35%,1.55%,2.25%,4.48%,21.4%,3.01%,10.8%,2.94%,10.8%,1.94%,8.43%,3.02%,13.1%,-0.26%,0.48%,3.4%
CCN1CCC(CC(=O)Nc2n[nH]c3nc(-c4cccs4)c(Br)cc23)CC1,1.64%,-1.12%,-1.95%,-5.07%,-0.81%,-2.7%,-2.06%,-0.96%,4.08%,3.33%,5.99%,-2.53%,9.14%,3.39%,21.7%,2.29%,18.5%,-0.45%,1.72%,-4.08%
CCn1c(-c2nonc2N)nc2ccncc21,1.11%,0.13%,1.04%,2.07%,-2.06%,0.78%,0.08%,2.35%,0.79%,-1.16%,4.28%,1.84%,4.31%,1.52%,2.23%,1.34%,0.91%,1.15%,1.59%,3.93%
COc1cc2c(cc1Nc1nc(N3CCc4ccccc43)c3cc[nH]c3n1)N(C(=O)CN(C)C)CC2,0.95%,0.53%,1.07%,-0.51%,2.34%,1.69%,-0.59%,2.03%,0.36%,-1.68%,3.8%,4.37%,-4.13%,2.17%,0.61%,0.98%,1.3%,0.34%,2.58%,3.95%
CC1=C(C(=O)Nc2ccc3[nH]ncc3c2)C(c2ccc3ccccc3c2)CC(=O)N1 (stereo not given),7.45%,2.12%,7.38%,3%,16.6%,1.33%,10.3%,7.34%,41%,2.46%,11.5%,7.78%,43.5%,1.91%,20.8%,3.96%,31.3%,-0.51%,0.49%,-0.08%
Cc1nn(C)c2cc(N(C)c3ccnc(Nc4cccc(S(N)(=O)=O)c4)n3)ccc12,6.01%,3.21%,3.89%,-0.4%,5.81%,3.28%,6.89%,1.01%,1.93%,2.68%,3.54%,20.6%,64.2%,1.45%,0.63%,0.72%,4.4%,0.85%,3.14%,1.6%
